Bioassay records: PubChem BioAssay, National Center for Advancing Translational Sciences (NCATS)
FBPA Giardia inh – qHTS Assay for Inhibitors of Fructose-1,6-bisphosphate Aldolase from Giardia Lamblia. purified Giardia FBPA. A8B2U2. Potency, µM (series often up to 59.6 µM), for inactives: top-dose activity, negative = inhibition, most hits filed as inhibitors. 290,000 compounds, 0.71% hits. AID 2451, 2010; further: potency means the concentration at half of the fitted maximal effect; nearly all actives have a fitted effect of over 55% in size
Target sequence (A8B2U2 whole entry, looked up): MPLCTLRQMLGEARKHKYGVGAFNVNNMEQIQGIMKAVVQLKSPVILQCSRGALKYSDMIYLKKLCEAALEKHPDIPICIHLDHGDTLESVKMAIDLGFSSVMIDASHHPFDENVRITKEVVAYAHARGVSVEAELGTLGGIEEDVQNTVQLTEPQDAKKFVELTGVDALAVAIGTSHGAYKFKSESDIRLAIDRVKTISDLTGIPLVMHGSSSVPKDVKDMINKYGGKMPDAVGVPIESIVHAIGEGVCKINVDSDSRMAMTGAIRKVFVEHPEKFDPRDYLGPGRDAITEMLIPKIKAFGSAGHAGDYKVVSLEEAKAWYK
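Giardia FBPA (40 nM reagent) was preincubated 10 min at RT with compound (up to 57.5 uM final), then substrate plus GAPDH/TPI/NAD/arsenate coupling system with diaphorase/resazurin was added; resorufin fluorescence (525/598 nm) was read after 20 min.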
Lassa entry inh – qHTS for Inhibitors of binding or entry into cells for Lassa Virus | Lassa virus pseudotype entry inhibition, cell reporter | Potency, µM (series often up to 37.9 µM), for the others: top-dose activity change, negative = inhibition, hits mostly inhibitors | 300,000 compounds, 1.2% hits | AID 540256, 2011; calls by dose curve; tested in HEK293 cells; further: potency means the concentration at half of the fitted maximal effect; nearly all actives have a fitted effect of over 50% in size
HCMV antiviral – qHTS Assay for inhibitors of the human cytomegalovirus (HCMV); 410,000 compounds, 4.5% hits; HFF cells, HCMV-luciferase reporter, 72 h; stronger effect = lower value; activity change, negative = inhibition, % at 57.5 µM; in the data active means activity change below about -60%; inconclusive means no clear call, values can overlap the other calls; inactive means above about -39%
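Steps: HFFs plated, 16 h 37C; compounds added; HCMV-luciferase added to MOI 1 PFU/cell; 72 h 37C; OneGlo reagent, 5 min room temperature; luminescence read, normalized to controls.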
FMDV antiviral – High Throughput Screening for Foot and Mouth Disease Virus Antivirals. FMDV antiviral cell-based qHTS. Potency, µM (top dose mostly 57.9 µM), for the others: top-dose activity change, negative = inhibition, actives largely listed as inhibitors. 410,000 compounds, 1.2% hits. AID 1159524, 2015; calls by dose curve; tested in HEK293T cells; further: read-out not given here; potency means the concentration at half of the fitted maximal effect; nearly all actives have a fitted effect of over 45% in size
HCV inh – qHTS Assay for Inhibitors of Hepatitis C Virus (HCV) | Potency, µM (doses to about 41.8 µM), for inactives: top-dose activity change, negative = inhibition, hits mostly inhibitors | Huh7.5.1 HCVcc-Cre infection, luciferase reporter, 44 h | AID 651820, 2012 | 340,000 compounds, 3.4% hits; further: potency means the concentration at half of the fitted maximal effect
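Infectious HCV cell culture screen: compound-treated cells (1,000/well, pre-plated 4 h) are infected with HCVcc-Cre at roughly 0.5 moi and grown 44 h. Infection is quantified by luciferase signal after 15 min substrate incubation at room temperature.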
Marburg entry inh – qHTS for inhibitors of binding or entry into cells for Marburg Virus; Marburg virus pseudotyped entry inhibition, cell reporter; Potency, µM (doses to about 37.8 µM), without a hit: at the highest dose activity change, negative = inhibition, actives largely listed as inhibitors; 300,000 compounds, 1.8% hits; AID 540276, 2011; calls by dose curve; tested in HEK293 cells; further: potency means the concentration at half of the fitted maximal effect
* hit, by the source's call; ? = inconclusive; nt = no result shown; ! = repeats disagree; [ ] = remark or other dose. Shown are actives, neighbours in structure and some others; about 8.3% of the full set was active somewhere. Unless noted, the call rests on the fitted dose curve; in most records, active means well fitted curve in the direction sought with a large enough effect; inconclusive means small, poorly fitted or top-dose-only effect, or another doubt; inactive means no such curve, though single readings can be large; an effect the other way counts as inactive or inconclusive. On the % scale 0 is the no-effect control and ±100 the full control effect.

SMILES	FBPA Giardia inh	Lassa entry inh	HCMV antiviral	FMDV antiviral	HCV inh	Marburg entry inh
COc1ccc(C(=O)O/N=C(\N)c2ccccc2)cc1	-1.3%	?	53.9	?	-2.3%	?
Cc1ccc(S(=O)(=O)Nc2ccc3c(c2)OCCO3)cc1C	-4.2%	0.3%	?	-21.5%	-6.5%	-15.9%[46.1 µM]
Cc1cc(/C=N/NC(N)=S)c(C)n1-c1ccc(Cl)cc1	-9.8%	?	-21.1	-11.6%	?	?
COc1cc(NC(=O)CN2C(=O)NC(c3ccccc3)(c3ccccc3)C2=O)cc(OC)c1	0.2%	?	?	-14.4%	-16.3%	-12.5%[46.1 µM]
O=C(CCCN1C(=O)/C(=C\c2ccco2)SC1=S)Nc1ccc2ccccc2c1	-24.1%	?	-81.3*	-15.6%	?	?
O=C(CCSc1ccccc1)NCC1CCCO1 (centres undefined)	8.3%	3.9%	-18.0	34.6%	15.1%	5.0%
O=C(Nc1cccc(Cl)c1)C1CCCN(c2nn3cc(-c4ccc(F)cc4)nc3s2)C1 (centres undefined)	nt	-10.3%[46.1 µM]	0.0	-24.2%	nt	nt
O=C(c1ccccc1)c1ccc(OCC(O)CN2CCN(Cc3ccccc3)CC2)cc1 (centres undefined)	3.1%	?	-6.8	-26.5%	?	14.6µM*
CCc1cc2c(nc1CC)CCCN2S(=O)(=O)c1ccc(C#N)cc1	nt	nt	24.3	nt	nt	nt
CC(C)/C=C1\CC/C(=C\c2cccnc2)C1=O	-10.6%	nt	6.9	28.2µM*	10.0%	nt
O=C(c1cccc(F)c1)N1CCC2(CCN(Cc3cc(C(F)(F)F)cc(C(F)(F)F)c3)CC2)CC1	0.9%	nt	nt	-14.8%	nt	nt
CC[C@@H](C)[C@H](CNC)NC[C@@H](Cc1cccc2ccccc12)NCCc1cccc(C(F)(F)F)c1	6.8%	nt	-99.1*	-68.6%	1.3%	nt
O=C(NCc1ccccc1Cl)c1ccc2c(c1)NC(=O)C(CS(=O)(=O)Cc1ccc(Cl)cc1)N2 (centres undefined)	nt	3.8%[46.1 µM]	-9.4	-9.4%	nt	nt
Cc1ccc(/C=C/c2nc3ccccc3n2S(=O)(=O)c2ccc(Br)cc2)cc1	nt	?	-89.0*	-65.3%	nt	nt
O=C(NCCc1ccc(Cl)cc1)C1CCC(CNc2nc(=S)[nH]c3ccccc23)CC1 (centres undefined)	3.9%	-15.0%	-81.8*	-10.1%	11.2µM*	?
CC(=CCO)CCO	nt	?	nt	nt	nt	1.8%[14.2 µM]
CCc1ccc(C(=O)COC(=O)c2cc([N+](=O)[O-])ccc2N2CCOCC2)cc1	nt	?	-35.2	-3.9%	1µM*	3.16µM*
O=c1[nH]c2cc3c(cc2cc1C(c1nnnn1Cc1ccccc1)N1CCCc2ccccc21)OCO3 (centres undefined)	0.5%	-12.7%	-84.6*	32.2%	15.9%	?
O=C(c1ccc(-n2c(SCc3cccc(F)c3)nc3ccccc3c2=O)cc1)N1CCOCC1	-3.9%	17.6%	-62.9*	?	4.0%	-4.7%
CCC(C(=O)NC(C)c1ccccc1)C(=O)NC(C)c1ccccc1 (centres undefined)	6.3%	6.1%	29.2	4.9%	15.0%	?
Cc1cc(OC(C)C(=O)Nc2c(C(=O)c3ccc(F)cc3)oc3ccccc23)ccc1Cl (centres undefined)	nt	0.1%[46.1 µM]	-5.8	0.0%	nt	1.7%[46.1 µM]
CC(C)Cn1c([N+](=O)[O-])nc2c1c(=O)[nH]c(=O)n2C	?	7.08µM*	-103.2*	28.2µM*	?	?
CC(=O)SC1CC2=CC(=O)CC[C@]2(C)C2CC[C@@]3(C)C(CC[C@@]34CCC(=O)O4)C12 (some centres undefined)	nt	?	nt	nt	nt	5.2%
N#Cc1cc(Oc2cccc3cccnc23)c(-n2nnc3ccccc32)cc1C#N	-29.1%	?	nt	15.8µM*	?	?
C=CCN1C[C@H](C)N([C@H](c2ccc(C(=O)N(CC)CC)cc2)c2cccc(O)c2)C[C@H]1C	1.0%	nt	nt	0.5%	nt	nt
SMILES	FBPA Giardia inh	Lassa entry inh	HCMV antiviral	FMDV antiviral	HCV inh	Marburg entry inh
CCC(C)NC(=O)c1sc2nc(C)c(C(=O)Nc3ccc(C)cc3C)c(-c3ccccc3Cl)c2c1N (centres undefined)	nt	5.5%[46.1 µM]	-20.9	-10.5%	nt	?
Cc1ccc(C)c(S(=O)(=O)N2CCCCC2CCNC(=O)C(=O)NCc2cccnc2)c1 (centres undefined)	nt	-14.4%	-36.0	?	-24.7%	?
COc1ccc(/C=C2/SC(=S)N(CCCC(=O)Nc3ccc(O)cc3)C2=O)cc1	-1.9%	nt	-99.6*	-6.8%	?	nt
O=C(C1CC1)N(CCc1ccccc1)Cc1nc2ccccc2c(=O)[nH]1	-7.8%	-27.7%	-9.0	28.2µM*	7.3%	3.9%
COc1ccc(CCn2c(Br)nc3c2c(=O)[nH]c(=O)n3C)cc1	2.6%	?	-33.5	-6.4%	-11.6%	?
O=c1c2ccccc2nc(/C=C/c2cc(Br)ccc2O)n1CCCO	9.0%	10µM*	-96.3*	25.1µM*	?	?
CCOC(=O)C1=CCN(S(=O)(=O)c2ccc(Cl)cc2)C1c1ccc(Br)cc1 (centres undefined)	nt	nt	-31.5	nt	nt	nt
N#CC1(NC(=O)Cn2ncc(Cl)c(Cl)c2=O)CCCCC1	nt	?	-14.2	?	4.47µM*	?
O=C(CSc1ccsc1[N+](=O)[O-])N1CCCCCC1	-3.2%	nt	-72.2*	16.2%	-0.3%	nt
Cc1cc(C)n(-c2nc(NCC(C)O)c3c4c(sc3n2)CCCC4)n1 (centres undefined)	-10.9%	?	-17.4	-21.7%	5.62µM*	?
CCn1c(CC2C(=O)N(C)c3ccccc32)nc2ccccc2c1=O (centres undefined)	nt	-23.0%[46.1 µM]	-10.6	-5.9%	nt	-12.9%[46.1 µM]
COCC1CN(CCc2ccc(F)cc2)S(=O)(=O)c2c(OCCN3C(=O)[C@@H]4[C@H](C3=O)[C@@H]3C=C[C@H]4C3)cccc2O1 (some centres undefined)	nt	nt	2.8	nt	nt	nt
COc1ccccc1CC(=O)N1CCN(c2ccccn2)CC1	2.4%	0.3%	-73.5*	5.8%	-5.5%	5.3%
Fc1cccc(NCc2ccccc2-c2nnc(-c3ccccc3Cl)o2)c1	nt	25.8%[46.1 µM]	69.1	44.3%	nt	?
Cc1cccc(Oc2nc3ccccn3c(=O)c2/C=C(\C#N)C(=O)NC2CCS(=O)(=O)C2)c1 (centres undefined)	0.4%	-0.2%	19.9	0.0%	-2.3%	-13.3%
COc1ccccc1Nc1nc(NCCC(C)C)nc(N)c1[N+](=O)[O-]	-1.2%	nt	?	-36.0%	12.6µM*	nt
CCN(c1ccccc1)S(=O)(=O)c1ccc(C(=O)Nc2nnc(COC)o2)cc1	?	-13.0%	17.3	-16.6%	?	-23.2%
CSc1ccc(CNC(=O)CCc2c(C)nn(-c3ccc(N4CCCC4)nn3)c2C)cc1	nt	-10.1%[46.1 µM]	18.2	13.6%	nt	nt
Cc1noc(C)c1S(=O)(=O)N(C)C[C@H]1Oc2ccc(NS(=O)(=O)c3cn(C)cn3)cc2C(=O)N([C@H](C)CO)C[C@@H]1C	nt	nt	-5.3	5.5%	3.55µM*	nt
CCn1cc(Cl)c(C(=O)Nc2ccc3c(c2)OCCO3)n1	2.0%	?	55.8	-17.0%	-14.2%	10µM*
S=c1[nH]cc(-c2ccccc2)n1-c1ccccc1	-5.2%	-4.8%	31.3	-7.6%	15.3%	-0.9%
C[C@@H]1CN([C@H](C)CO)S(=O)(=O)c2ccc(C#Cc3ccccc3)cc2O[C@H]1CN(C)C(=O)Nc1ccc2c(c1)OCO2	nt	nt	-86.7*	-20.4%	nt	nt
Cc1nc2sccn2c(=O)c1CCN1CCC(=C(c2ccc(F)cc2)c2ccc(F)cc2)CC1	-2.8%	11.6µM*	-2.8	-17.7%	3.55µM*!	20µM*
